Bioassay records as filed in PubChem BioAssay.
GalR3 antagonist = human GalR3 antagonism | HEK293 GalR3-CNG cAMP membrane potential fluorescence; galR3 body fused to GalR1 C-terminus | inhibition, % at 3 µM | 360,000 compounds, 0.44% hits;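 active = inhibition above the screen-wide average plus 3 SD, cut at about 13% in these data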;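 note: forskolin and galanin both at EC90 stimulate the cells; cAMP rise reported by CNG channel membrane potential dye signal; 0% = forskolin plus galanin with DMSO and 100% = forskolin alone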
Target sequence (O60755 1-299 limits assumed): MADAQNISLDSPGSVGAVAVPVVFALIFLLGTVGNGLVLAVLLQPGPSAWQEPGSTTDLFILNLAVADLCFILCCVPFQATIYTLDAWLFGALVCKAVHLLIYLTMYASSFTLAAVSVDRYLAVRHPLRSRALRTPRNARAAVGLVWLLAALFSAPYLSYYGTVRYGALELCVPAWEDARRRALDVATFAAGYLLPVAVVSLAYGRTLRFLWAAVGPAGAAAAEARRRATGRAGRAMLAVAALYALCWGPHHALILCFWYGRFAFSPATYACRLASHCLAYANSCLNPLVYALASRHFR
Gli-Sufu antag = antagonists of Gli-Sufu signaling; AID 588413; inhibition, % at 5 µM; 340,000 compounds, 0.74% hits; Sufu-KO-LIGHT fibroblasts, Gli luciferase reporter luminescence;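 active = inhibition above about 55%, limit read from the data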;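 note: 0% = DMSO-treated cells and 100% = wells with medium but no cells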
Env fusion inh = HIV envelope-mediated fusion inhibition. HeLa-JRFL Env/CEM21 cell fusion, luciferase. inhibition, % at 12.3 µM. 360,000 compounds, 1.1% hits. AID 651610;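 active = mean replicate inhibition score of at least 50 and every replicate individually at or above 50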;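 note: 0% = plate neutral controls and 100% = maraviroc near 300 nM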
COUP-TFII inh = inhibitors of human COUP-TFII (NR2F2); P24468; HEK293T NGFI-A luciferase reporter, luminescence; inhibition, % at 8.6 µM; 370,000 compounds, 0.7% hits;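 active = inhibition above a per-plate cutoff, mean inhibition of test wells between control levels plus 3 SD, cut at about 38% in these data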;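 note: cells cotransfected with COUP-TFII expression vector driving the NGFI-A reporter; 0% = median of COUP-TF2 test wells and 100% = reporter-only cells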
aDG glyco up = alpha-DG glycosylation activation. Pro5-aDG cells, alpha-DG glycosylation AlphaScreen (IIH6); 0% Pro5, 100% B10-LARGE cell signal. activation, % at 10 µM. 360,000 compounds, 0.22% hits. AID 624168;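 active = activation of at least 8% versus controls, or a plate z-score of at least 8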;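 note: Pro5 are CHO cells carrying HIG-tagged alpha-DG that lacks glycosylation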
An asterisk follows results filed as active; i = inactive; . = not tested or not shown; [ ] = another dose, or the depositor's remark. Only some compounds are listed: those with a hit (about 2.1% of all), similar ones and a draw of the others.

SMILES | GalR3 antagonist | Gli-Sufu antag | Env fusion inh | COUP-TFII inh | aDG glyco up
COc1ccc(N=Nc2ccc(O)c3ncccc23)cc1 | -4 | 61* | -266 | 11 | -1
CCS(=O)(=O)Nc1ccc2c(c1)C(=O)N(C)[C@@H]1CC[C@@H](CC(=O)NCc3ccccc3F)O[C@@H]1CO2 | . | . | 14[16.7 µM] | . | .
CC(=O)N1CCN(c2ccc(Oc3ccc([N+](=O)[O-])c(C(F)(F)F)c3)cc2)CC1 | . | 67* | . | . | 2
COc1cc(CN2CC(=O)N(c3cccc(Cl)c3C)C2=S)cc(OC)c1OC | -10 | 15 | 5 | 4 | 0
Cc1ccc(NC(=O)CSc2nc(-c3ccco3)cc(C(F)(F)F)n2)cc1C | -4 | 7 | 56* | -3 | 0
COc1cccc(-c2nnc(NC(=O)c3ccc(S(=O)(=O)N4CC(C)OC(C)C4)cc3)o2)c1 (stereo not given) | 0 | 22 | 55* | -1 | 4
CCn1c(SCC(=O)NCCc2ccccc2)nc2c([nH]c3ccccc32)c1=O | -3 | 12 | 67* | 9 | 0
Cc1ccc2nc(N3C(=O)C(O)=C(C(=O)c4ccco4)C3c3ccc(O)cc3)sc2c1 (stereo not given) | 7 | . | -5 | -30 | 0
CC(C)N1CCN(c2ccc(OC[C@H]3CO[C@](Cn4cncn4)(c4ccc(Cl)cc4Cl)O3)cc2)CC1 | -4 | 7 | -36 | 13 | 6
O=C(CCc1ccc(S(=O)(=O)N2CCOCC2)cc1)Nc1nccs1 | -1 | 0 | . | 0 | 0
CCOC(=O)N1CCN(C(=O)C[C@H]2C[C@@]3(C(=O)OC)C(=C[C@H](C(C)(C)C)O[C@@H]3C)N(CCC3=CCCCC3)C2=O)CC1 | -7 | . | 98* | 7 | .
Cc1ccc(NC2=C/C(=N\S(=O)(=O)c3cccs3)c3ccccc3C2=O)c(C)c1 | . | 65* | . | . | -1
C[C@H]1CN([C@@H](C)CO)S(=O)(=O)c2ccc(C3=CCCC3)cc2O[C@H]1CN(C)C | . | . | 11[16.7 µM] | . | .
CCOC(=O)C1=C(C)NC2=C(C(=O)CCC2)C1c1cc(OC)ccc1OC (stereo not given) | -1 | 4 | . | -11 | 0
C/C=C/c1cnc2c(c1)C(=O)N([C@H](C)CO)C[C@@H](C)[C@H](CN(C)C(=O)C1CC1)O2 | . | . | 10[16.7 µM] | . | .
COc1ccc(/C=C2\SC(=S)N(CCCC(=O)NNC(=O)c3ccccc3O)C2=O)cc1 | -1 | 26 | 59* | 25 | 3
COc1ccccc1C(=O)Nc1ccc2c(c1)C(=O)N(C)C[C@@H](OC)[C@H](C)CN(CC1CC1)[C@@H](C)CO2 | . | . | 0[16.7 µM] | . | .
Cc1ccc(S(=O)(=O)NCC(=O)OCC(=O)NCc2ccc3c(c2)OCO3)cc1 | -4 | -6 | 68* | -7 | 0
Cc1ccccc1CSCc1nc(N)nc(Nc2ccccc2C)n1 | -1 | -28 | -18 | -11 | 0
Cc1ccc(S(=O)(=O)N(Cc2ccc(Cl)cc2)c2ccccc2C(=O)NCc2ccco2)cc1 | -8 | 5 | 69* | 16 | 0
Cc1ccc(NC(=O)c2cc3ccccc3o2)cc1S(=O)(=O)N(C)C | 2 | -121 | -98 | -52 | 0
CCSC1=C(C#N)C(c2ccc(Cl)cc2)C2=C(CCCC2=O)N1 (stereo not given) | -5 | 0 | 58* | 20 | 1
c1ccc(CCn2cccc2)nc1 | -4 | 0 | 59* | -7 | 0
CCOCCCNC(=O)c1ccc2c(c1)ncn2-c1ccc(C)cc1C | -7 | 31 | 35 | 0 | 0
Cc1ccnc(NC(=O)CCCOc2cc(=O)n(C)c3ccccc23)c1 | -8 | -119 | i | -21 | 0
SMILES | GalR3 antagonist | Gli-Sufu antag | Env fusion inh | COUP-TFII inh | aDG glyco up
Cc1nnsc1C(=O)NC1CCCc2c1cnn2-c1cc(F)cc(F)c1 (stereo not given) | -3 | 5 | -4 | 5 | 0
C[C@@H]1CCCCO[C@@H](CN(C)C(=O)Nc2ccc(C(F)(F)F)cc2)[C@H](C)CN([C@@H](C)CO)C(=O)c2cc(NS(=O)(=O)c3ccccc3)ccc2O1 | . | . | 27[16.7 µM] | . | .
CC1(Oc2ccc3ccccc3c2)CCN(Cc2cccn2-c2nccs2)C1 (stereo not given) | -10 | . | 70* | -16 | 1
Oc1ccccc1C(Nc1nccs1)c1ccc2cccnc2c1O (stereo not given) | -6 | 8 | 60* | 32 | 0
O=C(NCCCN1CCc2ccccc2C1)Nc1ccc(Cl)cc1 | -3 | 2 | 79* | -11 | 0
COC(=O)C[C@@H]1C[C@H]2c3cc(NS(=O)(=O)c4cccc(OC)c4)ccc3O[C@H]2[C@@H](CO)O1 | . | . | 60*[16.7 µM] | . | .
CCOC(=O)Cn1c(S(=O)(=O)Cc2ccc(Cl)cc2)nc(-c2ccccc2)c1-c1ccccc1 | -6 | 17 | 114* | -1 | 0
Cc1cc(=O)[nH]c(N/N=C/c2ccccn2)n1 | 1 | 46 | -37 | -35 | 1
COc1cc(/C=C2/CCCC(C(=O)C(F)(F)F)=C2O)ccc1O | -6 | 3 | 3 | 20 | 0
C[C@@H]1CCCCO[C@H](CN(C)C(=O)Cc2ccccc2)[C@H](C)CN([C@@H](C)CO)C(=O)c2cc(NC(=O)CCC(F)(F)F)ccc2O1 | . | . | -13[16.7 µM] | . | .
Clc1ccc2c(c1)C(C1=NCCN1)c1ccccc1CS2 (stereo not given) | -2 | 9 | 113* | 13 | 0
C[C@H]1CN([C@@H](C)CO)C(=O)c2ccccc2-c2ccccc2CO[C@H]1CN(C)Cc1cccc(F)c1 | . | . | 62*[16.7 µM] | . | .
COc1ccc(S(=O)(=O)Nc2ccc3c(c2)CC(=O)N([C@@H](C)CO)C[C@H](C)[C@H](CN(C)S(=O)(=O)c2ccc(C)cc2)O3)cc1 | . | . | 96*[16.7 µM] | . | .
N#Cc1ccc(NC(=O)Nc2ccc(Oc3ccc(NC(=O)Nc4ccc(C#N)cc4)cc3)cc2)cc1 | -7 | 16 | 64* | 16 | 0
Cc1cc(C)c2nc(C(F)(F)F)nc(N3CCN(C(=O)c4ccco4)CC3)c2c1 | -8 | 8 | 73* | 2 | 2
COC(=O)c1ccc(COc2cccc3c2CCN(Cc2ccccc2)C3=O)o1 | -6 | 1 | . | 18 | 1
Cc1oc(C(C)(C)C)cc1C(=O)Nc1cccc(/C=C/C(=O)O)c1 | 3 | -5 | . | 8 | 0
C[C@H]1CCCCO[C@H](CN(C)C(=O)Nc2ccc(F)cc2)[C@@H](C)CN([C@@H](C)CO)C(=O)c2cc(N(C)C)ccc2O1 | . | . | 18[16.7 µM] | . | .
CSCCC(NC(=O)c1ccccc1Br)C(=O)NC(C)CCc1ccccc1 (stereo not given) | 1 | -9 | 64* | -5 | 0
COC(=O)c1nn(-c2ccc3c(c2)CCN3C(C)=O)cc1O | -5 | 30 | 73* | 9 | 0
